Reference: PubChem BioAssay (Tox21)
Unmarked numbers belong to inactive results. Records with an inconclusive call do not appear. Active and inactive are the calls of the source. Unless noted, calls follow the shape of the full dose curve.

Target: Muscarinic acetylcholine receptor M1 (Homo sapiens) (UniProt P11229)
Test: Cholinergic receptor muscarinic 1 (CHRM1) small molecule agonists, cell-based qHTS assay (AID 1963589); also: nearly all actives have a fitted effect of over 35% in size
Conditions: CHRM1-CHO cells, agonist mode, calcium flux fluorescence; series mostly up to 76.8 µM; activation: at the top concentration
Procedure, shortened: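 Cells were plated and incubated 18 h at 37 C/5% CO2, loaded with calcium dye for 1 h at 37 C, then treated with compounds in DMSO. Fluorescence was recorded kinetically at 1 sec intervals.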
% is scaled to controls: 0 for no effect and ±100 for the full control effect.

Sequence of Muscarinic acetylcholine receptor M1 (Homo sapiens) (P11229 whole entry, looked up): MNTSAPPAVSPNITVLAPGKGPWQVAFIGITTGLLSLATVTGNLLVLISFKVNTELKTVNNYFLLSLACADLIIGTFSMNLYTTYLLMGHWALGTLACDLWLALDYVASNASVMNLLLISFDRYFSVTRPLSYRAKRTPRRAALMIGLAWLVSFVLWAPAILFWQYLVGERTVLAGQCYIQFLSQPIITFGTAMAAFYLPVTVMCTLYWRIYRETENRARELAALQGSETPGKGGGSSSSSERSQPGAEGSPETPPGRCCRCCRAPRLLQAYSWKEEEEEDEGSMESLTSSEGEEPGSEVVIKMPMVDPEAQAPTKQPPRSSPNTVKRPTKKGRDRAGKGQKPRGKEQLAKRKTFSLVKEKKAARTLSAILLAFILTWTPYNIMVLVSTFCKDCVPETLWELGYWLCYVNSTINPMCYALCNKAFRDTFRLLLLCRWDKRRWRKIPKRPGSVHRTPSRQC

SMILES	activation
CC[C@H](NC(C)C)[C@H](O)c1ccc(O)c2[nH]c(=O)ccc12	-0.118% [at 35.3 µM]
O=c1[nH]c(=O)n([C@H]2O[C@H](CO)[C@@H](O)[C@@H]2O)cc1/C=C\Br	0% [at 35.3 µM]
O=C(O)c1cc(O)c2c(c1)C(=O)c1cccc(O)c1C2=O	-0.183%
Nc1ccccc1O	-0.467%
CCCCCCCCCC=O	-1.33%
CN1CCN(c2c(F)cc3c(=O)c(C(=O)O)cn4c3c2OCN4C)CC1	-0.139% [at 15.8 µM]
COc1ccc2sc(C(=O)Nc3nnn[nH]3)c(OC(C)C)c2c1	0.128%

Tested on: not listed separately
Test: cAMP Responsive Elements (CRE) small molecule agonists, cell-based qHTS assay (AID 1963590)
Conditions: CRE-bla HEK293T, beta-lactamase FRET ratio, 3 h; series mostly up to 92.4 µM; activation: at the top concentration
Procedure, shortened: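 Cells carrying a CRE-driven beta-lactamase reporter (HEK 293T) are seeded, incubated overnight (18 h), and treated with test compounds for 3 h at 37 C; reporter activity is then detected with a FRET substrate after 2 h at room temperature.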

SMILES	activation
CCCCCC(=O)OCCc1ccccc1	0.841%
COc1cc(C(C)C)ccc1C	-1.07% [at 19 µM]
O=C(C(Cl)Cl)N1CCOC12CCCCC2	-2.82%
O=S(=O)(O)c1ccc(Cl)cc1	-0.244%
CN(C)CCCCl	-1.28%
C=C(C)C(=O)OC1CC(C)CC(C)(C)C1 (stereo not given)	-0.0589%
Nc1cc(C(=O)O)ccc1Cl	-1.26%
NC(CO)C(=O)NNCc1ccc(O)c(O)c1O (stereo not given)	2.42% [at 42.5 µM]
CCN(CC)c1cccc(C)c1	-0.673%
C[C@H](O)C(=O)Nc1c(I)c(C(=O)NC(CO)CO)c(I)c(C(=O)NC(CO)CO)c1I	0.622% [at 42.5 µM]
O=C=NCc1cccc(CN=C=O)c1	1.18% [at 19 µM]
O=[N+]([O-])c1ccc(CO)cc1	-0.0426%
CCN(CC)c1ccc(C=O)cc1	0.983%
CC(=O)Nc1ccc(N)cc1	-0.757%

Tested on: not listed separately
Test: cAMP Responsive Elements (CRE) small molecule antagonists, cell-based qHTS assay (AID 1963591; active = well fitted inhibition curve with a large enough effect in the signal ratio in the repeat runs, not every such curve was filed as active; the % refers to the signal ratio)
Conditions: CRE-bla HEK293T, beta-lactamase FRET ratio; series mostly up to 92.4 µM; activity change, negative = inhibition: at the top concentration
Procedure, shortened: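 Cells (CRE-bla HEK 293T, DMEM with 10% dialyzed FBS and 25 mM HEPES) are seeded and incubated 18 h. Compounds are added with NKH477 agonist at 0.25 uM final for 3 h, then FRET substrate for 2 h.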

SMILES	activity change, negative = inhibition
CCCCCC(=O)OCCc1ccccc1	-6.14%
COc1cc(C(C)C)ccc1C	-0.604% [at 18.9 µM]
O=C(C(Cl)Cl)N1CCOC12CCCCC2	-7.98%
O=S(=O)(O)c1ccc(Cl)cc1	-7.58%
CN(C)CCCCl	-1.1%
C=C(C)C(=O)OC1CC(C)CC(C)(C)C1 (stereo not given)	-18.9%
Nc1cc(C(=O)O)ccc1Cl	-1.38%
NC(CO)C(=O)NNCc1ccc(O)c(O)c1O (stereo not given)	-18.5% [at 42.4 µM]
CCN(CC)c1cccc(C)c1	1.28%
C[C@H](O)C(=O)Nc1c(I)c(C(=O)NC(CO)CO)c(I)c(C(=O)NC(CO)CO)c1I	-9.43% [at 42.4 µM]
O=C=NCc1cccc(CN=C=O)c1	0.972% [at 18.9 µM]
O=[N+]([O-])c1ccc(CO)cc1	-1.46%
CCN(CC)c1ccc(C=O)cc1	-3.83%
CC(=O)Nc1ccc(N)cc1	1.4%

Target: Beta-2 adrenergic receptor (Homo sapiens) (UniProt P07550)
Test: Adrenergic beta2 receptor (ADRB2) small molecule antagonists, cell-based qHTS assay (AID 1963592); also: nearly all actives have a fitted effect of over 50% in size; also: potency is read from the fitted curve at half-maximal effect
Conditions: CHO-ADRB2 cells, isoproterenol-stimulated cAMP HTRF ratio, 0.5 h; series mostly up to 92.4 µM; activity change, negative = inhibition: at the top concentration
Procedure, shortened: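 Assay format: CHO-ADRB2 cells, 18-20hr seeding at 37C/5% CO2, then compound plus 1nM isoproterenol agonist mix for 0.5hr RT. Homogeneous time-resolved fluorescence cAMP detection after 1hr, expressed as 665/615 nm ratio.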

Sequence of Beta-2 adrenergic receptor (Homo sapiens) (P07550 whole entry, looked up): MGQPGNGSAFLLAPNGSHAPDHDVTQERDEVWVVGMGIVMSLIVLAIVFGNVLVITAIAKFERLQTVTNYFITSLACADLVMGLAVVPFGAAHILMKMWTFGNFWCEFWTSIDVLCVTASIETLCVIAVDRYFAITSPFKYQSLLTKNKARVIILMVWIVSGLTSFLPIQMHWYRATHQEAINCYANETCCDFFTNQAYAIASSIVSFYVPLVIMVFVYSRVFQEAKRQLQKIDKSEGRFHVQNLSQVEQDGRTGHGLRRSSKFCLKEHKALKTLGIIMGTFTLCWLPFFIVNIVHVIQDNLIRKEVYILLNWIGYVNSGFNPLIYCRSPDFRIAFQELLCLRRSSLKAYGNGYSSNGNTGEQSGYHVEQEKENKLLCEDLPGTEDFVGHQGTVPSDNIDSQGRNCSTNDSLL

SMILES	activity change, negative = inhibition	Potency
c1cc2c3c(c1)ccc1cccc(c13)C2	1.93%	–
CCOC(=O)N1CCC(Nc2ccc(Cl)cc2N)CC1	-5.92% [at 42.5 µM]	–
CCCCCC(=O)OCCc1ccccc1	3.06%	–
COc1cc(C(C)C)ccc1C	-2.77% [at 19 µM]	–
CC(C)(Oc1ccc(Cl)cc1)C(=O)OCCCOC(=O)C(C)(C)Oc1ccc(Cl)cc1	2.66% [at 42.5 µM]	–
CCCCCCCC(=O)Oc1c(Br)cc(C#N)cc1Br	-11.8%	–
O=C(C(Cl)Cl)N1CCOC12CCCCC2	7.03%	–
COc1ccc(-c2coc3cc(O)ccc3c2=O)cc1	-11.8%	–
COc1ccc2nc(SCc3ncc(C)c(OC)c3C)[nH]c2c1	1.94% [at 42.5 µM]	–
O=S(=O)(O)c1ccc(Cl)cc1	-1.83%	–
CC(C)OC(=O)C(C)N(C(=O)c1ccccc1)c1ccc(F)c(Cl)c1 (stereo not given)	-12.2%	–
CCOC(=O)c1c(N)sc2c1CCN(Cc1ccccc1)C2	-1.76% [at 42.5 µM]	–
CN(C)CCCCl	2.98%	–
CCCCNc1c(C(=O)OCC)c(C)nc2c1cnn2CC	6.03% [at 42.5 µM]	–
C=C(C)C(=O)OC1CC(C)CC(C)(C)C1 (stereo not given)	0.704%	–
Nc1cc(C(=O)O)ccc1Cl	0.274%	–
O=C(NC1CCN(CCc2c[nH]c3ccccc23)CC1)c1ccccc1	–	13.3 µM (active)
O=C(O)CCCc1c[nH]c2ccccc12	0.312%	–
CCN(CC)c1cccc(C)c1	-0.504%	–
CCCC(C)c1ccccc1O (stereo not given)	0.34%	–
O=C(O)c1cn(C2CC2)c2cc(Cl)c(F)cc2c1=O	-12.7% [at 42.5 µM]	–
C[C@H](O)C(=O)Nc1c(I)c(C(=O)NC(CO)CO)c(I)c(C(=O)NC(CO)CO)c1I	-0.126% [at 42.5 µM]	–
CC1(C)CCC(C)(C)c2cc(NC(=O)c3ccc(C(=O)O)cc3)ccc21	-1.74% [at 42.5 µM]	–
O=C=NCc1cccc(CN=C=O)c1	-5.04% [at 19 µM]	–
CCCCC(=O)O[C@]1(C(=O)CO)CC[C@H]2[C@@H]3CCC4=CC(=O)CC[C@]4(C)[C@H]3[C@@H](O)C[C@@]21C	0.29% [at 42.5 µM]	–
CCN(CC)c1ccc(C=O)cc1	2.77%	–
O=C(O)c1cc(O)c2c(c1)C(=O)c1cccc(O)c1C2=O	0.708%	–
CC(=O)Nc1ccc(N)cc1	5.33%	–
CCCCCCCCCC=O	9.83%	–

Target: Beta-2 adrenergic receptor (Homo sapiens) (UniProt P07550)
Test: Adrenergic beta2 receptor (ADRB2) small molecule agonists, cell-based qHTS assay (AID 1963593); also: potency is read from the fitted curve at half-maximal effect;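 as to activation: CHO cells stably overexpressing human ADRB2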
Conditions: CHO-ADRB2 cells, cAMP HTRF, 30 min; series mostly up to 42.5 µM; activation: at the top concentration
Procedure, shortened: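 CHO cells stably over-expressing ADRB2 were plated overnight at 37C, then dosed with compounds plus a stimulation mix containing 100uM IBMX and 25uM Ro-20-1724 for 0.5hr at room temperature. cAMP was measured by HTRF competition, 1hr.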

SMILES	activation	Potency
CCCCCCCCCCOCC(O)CN (stereo not given)	15.3%	–
CCCCCCCC(=O)Oc1c(Br)cc(C#N)cc1Br	-5.01% [at 92.4 µM]	–
COc1ccc(-c2coc3cc(O)ccc3c2=O)cc1	-11.8% [at 92.4 µM]	–
O=S(=O)(O)c1ccc(Cl)cc1	-0.265% [at 92.4 µM]	–
CCCCNc1c(C(=O)OCC)c(C)nc2c1cnn2CC	-10.9%	–
O=C=NCc1cccc(CN=C=O)c1	5.7% [at 19 µM]	–
CC[C@H](NC(C)C)[C@H](O)c1ccc(O)c2[nH]c(=O)ccc12	–	0.0017 µM (active)
O=[N+]([O-])c1ccc(CO)cc1	26% [at 92.4 µM]	–
CC(=O)Nc1ccc(N)cc1	3.58% [at 92.4 µM]	–
CCCCCCCCCC=O	-3.19% [at 92.4 µM]	–
CN1CCN(c2c(F)cc3c(=O)c(C(=O)O)cn4c3c2OCN4C)CC1	0.0624% [at 19 µM]	–
